The whole screen tested about 52,000 compounds, of which about 4,300 (8.3%) were called active. The sample holds actives, similar compounds and a random draw of the others, so the mix is not that of the screen. A number with no mark means an inactive call. Cut-off read from the data, not from the text of the source: active = survival mostly below about 52% (no sharp cut-off); inactive = mostly above about 56%.

This assay has as its system DeltatarO mutant. Kind of assay: growth inhibition of S. aureus wild type versus tarO mutant, primary screen, teichoic acid synthesis inhibitors, RN4220, OD600 (AID 463173). The following applies: OD600, 18 h, hits give low values, screened at 18.75 µg/mL (by protocol).
On to `CCOc1ccc(CNC(=O)CSc2c3c(nc4cc(Cl)ccc24)CCCC3)cc1`, for which the survival is 51%.

As to `Cc1oc(-c2ccccc2F)nc1CS(=O)(=O)CC(=O)N1CCN(c2ccc(Cl)cc2)CC1`, the survival was 43% (active).

As for `COc1cccc(COC(=O)c2ccc(-c3nnn(Cc4ccccc4)n3)cc2)c1`, the survival was 126%.

For the compound `COCCNC(=O)CN1C(=O)COc2ccc(S(=O)(=O)N3CCOCC3)cc21`, the survival was 88%.

As for `Cc1cc(C)cc(NC(=O)C2CCN(S(=O)(=O)c3cn(C)cn3)CC2)c1`, the survival is 98%.

`CCc1ccccc1NC(=O)c1noc2c1CC(C(C)(C)C)CC2` (stereo unspecified): the survival is -6% (active).

In the case of `CCCNC(=O)C(C)n1nc(C)c2c(C)n(-c3ccccc3)nc2c1=O` (stereo unspecified), the survival is 102%.

Consider `CCc1ccc(S(=O)(=O)c2nnn3c2nc(NCCNC(C)=O)c2cc(Cl)ccc23)cc1`, for which the survival was 74%.

With `O=C(O)CSc1c2c(nc3cc(C(=O)Nc4ccc(F)c(Cl)c4)ccc13)CCC2`, the survival is 88%.

As for `CSc1oc(-c2cccs2)nc1S(=O)(=O)c1ccc(Br)cc1`, the survival was 56%.

On to `Cc1cc(OCC(=O)NC(Cc2c[nH]c3ccccc23)C(=O)O)ccc1Cl` (stereo unspecified), for which the survival is 53%.

As for `CC1CCN(C(=O)CSc2nnc(-c3ccccc3Cl)o2)CC1`, the survival was 104%.

In the case of `CC(C)OC(=O)Cn1nnc(-c2ccccc2)n1`, the survival is 82%.

With `COc1cc(C2C(C(=O)Nc3ccc(Cl)cc3)=C(C)Nc3nc(SC)nn32)cc(OC)c1OC` (stereo unspecified), the survival was 64%.

In the case of `COc1ccc(N2CCN(C(c3ccccc3)c3nnc(-c4ccccc4Cl)o3)CC2)cc1` (stereo unspecified), the survival was 49%.

On to `COc1ccc(-n2c(SC)nc3sc4c(c3c2=O)CCN(C(C)=O)C4)cc1`, for which the survival was 127%.

As to `Cc1ccc2nc(-c3cc(NC(=O)/C=C/c4ccccc4)ccc3Cl)oc2c1`, the survival was 68%.

Turning to `N#C/C(=C\c1ccc(-c2ccccc2C(=O)O)o1)c1nc2ccccc2[nH]1`, the survival is 76%.

Regarding `COc1ccc2nc(N(Cc3cccnc3)C(=O)c3ccco3)sc2c1`, the survival was 101%.

Consider `COc1ccc(CNC(=O)c2oc3c(c2C)-c2nn(Cc4ccccc4Cl)cc2CC3)cc1`, for which the survival is 89%.

In the case of `COc1ccc2oc(=O)c(-c3nnc(-c4ccccc4)o3)cc2c1`, the survival was 69%.

Consider `CCc1ccccc1NS(=O)(=O)c1ccc2[nH]cc(C(=O)N(CC(C)C)CC(C)C)c(=O)c2c1`, for which the survival was 84%.

As for `NC(=O)c1ccc(-c2ccccc2)cc1C(N)=O`, the survival is 66% (active).

As for `CCOc1ccc2nc(NCCNC(=O)Nc3cccc(Cl)c3)c(C#N)cc2c1`, the survival is 82%.

As for `CC1CCN(S(=O)(=O)c2ccc3c(c2)N(CC(=O)NC(C)C)C(=O)CO3)CC1`, the survival is 76%.

On to `CCN(CCCNC(=O)c1cc2cc3cc(OC)ccc3nc2s1)c1ccccc1`, for which the survival was 53% (active).

For `Cc1cccc(C)c1OCC(=O)N1CCC(c2nc3ccccc3o2)CC1`, the survival is 86%.

Consider `CC(=O)N1CCc2cc(CNC(=O)Nc3ccc(Br)c(C)c3)ccc21`, for which the survival was 87%.

For `COc1ccc(NC(=O)COc2ccc(S(=O)(=O)NC3CCCCC3)cc2)c(OC)c1`, the survival was 66%.

In the case of `O=C1[C@@H]2CSC(c3ccc(Cl)cc3)N2C(=O)N1c1ccccc1` (stereo partly specified), the survival is 71%.

On to `CCOc1ccc(S(=O)(=O)NC(=O)N(CC)Cc2cc3ccccc3o2)cc1`, for which the survival was 76%.

For the compound `Cc1ccc(C)c(NC(=O)CCc2nc3cccnc3n2Cc2cccs2)c1`, the survival is 73%.

In the case of `CCn1c(=O)c2cc(C(=O)NCCc3ccc(Cl)cc3)sc2c2ccccc21`, the survival was 76%.

Consider `CCOC(=O)c1c(C)[nH]c(C)c1S(=O)(=O)N(C)CC(=O)N1CCN(c2cccc(C)c2C)CC1`, for which the survival is 84%.

Regarding `COc1cc(SC)ccc1C(=O)N1CCn2c3c(c4cc(C)ccc42)CCCC31` (stereo unspecified), the survival was 70%.

Regarding `O=C(Cn1c(SCC(=O)N2CCc3ccccc32)nc2ccccc21)NC1CC1`, the survival is 77%.

Consider `CCOc1ccccc1CNC(=O)c1ccc(Cn2c(=O)c3cccn3c3cccnc32)cc1`, for which the survival was 44% (active).

As for `Cc1ccnc(NC(=O)c2c(C)oc3ncn(CC(C)C)c(=O)c23)c1`, the survival was 92%.

Turning to `CCN(CC)C(NC(=O)c1ccccc1)C(=O)c1ccccc1` (stereo unspecified), the survival was 85%.

For `O=C(CSc1nc2c([nH]c3ccccc32)c(=O)n1-c1ccccc1)N1CCc2ccccc21`, the survival is 101%.

Consider `CCCc1nn2c(=O)cc(COC(=O)c3ccccc3NC(=O)c3ccc(OCC)cc3)nc2s1`, for which the survival is 49%.

For `O=C(c1ccccc1Cl)N1CCCC(c2nc3c(nnn3Cc3ccc(F)cc3F)c(=O)[nH]2)C1` (stereo unspecified), the survival was 56%.

Consider `CCSc1nnc(C2CCCN(C(=O)NCc3ccccc3)C2)n1C` (stereo unspecified), for which the survival is 84%.

As for `COc1ccc(N(C)C(=O)c2cc3c(s2)-c2c(C)cccc2OC3)c(OC)c1`, the survival is -1% (active).

Regarding `CC(=O)c1cccc(NC(=O)c2cc3sc(Cl)cc3n2C)c1`, the survival is 122%.

As for `O=C(Nc1ccccc1)NC1(C(=O)NCc2ccc3c(c2)OCO3)CCCCC1`, the survival is 6% (active).

For `Cc1cc(C)c(NC(=O)Cn2c(=O)oc3cc(S(=O)(=O)N4CCCCCC4)ccc32)c(C)c1`, the survival was 83%.

In the case of `NS(=O)(=O)c1ccc(NC(=O)C2CCCO2)cc1` (stereo unspecified), the survival was 95%.

For the compound `Oc1ccc2ccccc2c1/C=N/c1nccs1`, the survival is 81%.

Turning to `COc1ccc(CC(=O)Nc2nc3c(s2)CCCC3)cc1`, the survival was 95%.

As to `C=CCn1c(C#N)c(N)sc1=N`, the survival is 96%.

As for `CCC(C(=O)NCc1ccccc1)n1nc(C)c2sc3ccccc3c2c1=O` (stereo unspecified), the survival was 70%.

Take `Cc1cccc(N2CCN(S(=O)(=O)c3ccc(F)c(C(=O)Nc4cccc(Cl)c4C)c3)CC2C)c1` (stereo unspecified): the survival was 85%.

For `Nc1ccc2c(c1)OC1(CCCCC1)O2`, the survival was 55% (active).

Turning to `COc1ccc(C(=O)Nc2ccc(-c3nnc4n3CCCCC4)cc2)cc1`, the survival was 0% (active).

As for `CCOC(=O)c1c(NC(=O)c2cc(-c3ccccc3OC)on2)sc(C)c1C`, the survival was 61%.

Regarding `O=C(NCCc1ccccc1)c1ccc2c(c1)N(Cc1ccc(Cl)cc1)C(=O)CS2`, the survival is 144%.

Consider `COc1ccc(NC(=O)c2cc(S(=O)(=O)N3CCCC(C)C3)cn2C)c(OC)c1` (stereo unspecified), for which the survival was 87%.

With `CCOC(=O)c1ccc(-n2c(CCC(=O)O)ccc2-c2ccc(Br)cc2)cc1`, the survival is 19% (active).

With `CCOc1ccc(NC(=O)c2oc3ccccc3c2NC(=O)C(C)(C)C)cc1`, the survival was 38% (active).

`Cc1ccc(Sc2c(C)nn(C(=O)c3ccc(Cl)cc3)c2C)cc1`: the survival is 19% (active).

The values are drawn from PubChem BioAssay AID463173 (ICCB-Longwood Screening Facility, Harvard Medical School, 2010).
